# Key:
# Assay in all cases: SPOT peptide array binding signal intensity (averaged, normalized) (arbitrary units (background-subtracted, floor 0; scale differs between SH3 domains)); higher = stronger binding of the SH3 domain to the peptide
# [1] = target: AgAbp1
# Method in brief: (§1)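 To measure binding, SH3 domains from four yeast species were fused to GST, expressed in E. coli BL21(DE3) and purified on glutathione Sepharose. Each domain was incubated at 10 μg/ml overnight at 4°C on cellulose membranes with synthetic 15-mer peptides whose cysteines were replaced by serines. Anti-GST antibody, an HRP anti-mouse secondary and luminol were used for detection, and images were quantified with Genespotter. Reported binding signal is normalized, background-subtracted spot intensity averaged over replicates, in arbitrary units that differ between domains.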
# [2] = target: AgBbc1
# Method in brief: as §1
# [3] = target: AgBem1-D1
# Method in brief: as §1
# [4] = target: AgBzz1-D1
# Method in brief: as §1
# [5] = target: AgBzz1-D2
# Method in brief: as §1
# [6] = target: AgCyk3
# Method in brief: as §1
# [7] = target: AgFus1
# Method in brief: as §1
# [8] = target: AgHof1
# Method in brief: as §1
# [9] = target: AgHse1
# Method in brief: as §1
# [10] = target: AgLsb1
# Method in brief: as §1
# [11] = target: AgLsb4
# Method in brief: as §1
# [12] = target: AgMyo5
# Method in brief: as §1
# [13] = target: AgNbp2
# Method in brief: as §1
# [14] = target: AgRvs167
# Method in brief: as §1
# [15] = target: AgSho1
# Method in brief: as §1
# [16] = target: AgSla1-D1-D2
# Method in brief: as §1
# [17] = target: AgSla1-D3
# Method in brief: as §1
# [18] = target: CaAbp1-D1
# Method in brief: as §1
# [19] = target: CaAbp1-D2
# Method in brief: as §1
# [20] = target: CaBbc1
# Method in brief: as §1
# [21] = target: CaBem1-D1
# Method in brief: as §1
# [22] = target: CaBzz1-D1
# Method in brief: as §1
# [23] = target: CaBzz1-D2
# Method in brief: as §1
# [24] = target: CaCyk3
# Method in brief: as §1
# [25] = target: CaFus1
# Method in brief: as §1
# [26] = target: CaHof1
# Method in brief: as §1
# [27] = target: CaHse1
# Method in brief: as §1
# [28] = target: CaLsb1
# Method in brief: as §1
# [29] = target: CaLsb4
# Method in brief: as §1
# [30] = target: CaMyo5
# Method in brief: as §1
# [31] = target: CaNbp2
# Method in brief: as §1
# [32] = target: CaRvs167
# Method in brief: as §1
# [33] = target: CaRvs167-3
# Method in brief: as §1
# [34] = target: CaSho1
# Method in brief: as §1
# [35] = target: CaSla1-D1-D2
# Method in brief: as §1
# [36] = target: CaSla1-D3
# Method in brief: as §1
# [37] = target: ScAbp1
# Method in brief: as §1
# [38] = target: ScBbc1
# Method in brief: as §1
# [39] = target: ScBem1-D1
# Method in brief: as §1
# [40] = target: ScBzz1-D1
# Method in brief: as §1
# [41] = target: ScBzz1-D2
# Method in brief: as §1
# [42] = target: ScCyk3
# Method in brief: as §1
# [43] = target: ScFus1
# Method in brief: as §1
# [44] = target: ScHof1
# Method in brief: as §1
# [45] = target: ScHse1
# Method in brief: as §1
# [46] = target: ScLsb1
# Method in brief: as §1
# [47] = target: ScLsb2
# Method in brief: as §1
# [48] = target: ScLsb3
# Method in brief: as §1
# [49] = target: ScLsb4
# Method in brief: as §1
# [50] = target: ScMyo3
# Method in brief: as §1
# [51] = target: ScMyo5
# Method in brief: as §1
# [52] = target: ScNbp2
# Method in brief: as §1
# [53] = target: ScPex13
# Method in brief: as §1
# [54] = target: ScRvs167
# Method in brief: as §1
# [55] = target: ScSho1
# Method in brief: as §1
# [56] = target: ScSla1-D1-D2
# Method in brief: as §1
# [57] = target: ScSla1-D3
# Method in brief: as §1
# [58] = target: SpAbp1-D1
# Method in brief: as §1
# [59] = target: SpBbc1
# Method in brief: as §1
# [60] = target: SpBzz1-D1
# Method in brief: as §1
# [61] = target: SpBzz1-D2
# Method in brief: as §1
# [62] = target: SpCyk3
# Method in brief: as §1
# [63] = target: SpHof1
# Method in brief: as §1
# [64] = target: SpHof1-2
# Method in brief: as §1
# [65] = target: SpHof1-3
# Method in brief: as §1
# [66] = target: SpHse1
# Method in brief: as §1
# [67] = target: SpLsb1
# Method in brief: as §1
# [68] = target: SpLsb4
# Method in brief: as §1
# [69] = target: SpMyo1
# Method in brief: as §1
# [70] = target: SpNbp2
# Method in brief: as §1
# [71] = target: SpPex13
# Method in brief: as §1
# [72] = target: SpRvs167
# Method in brief: as §1
# [73] = target: SpSla1-D1-D2
# Method in brief: as §1
# [74] = target: SpSla1-D3
# Method in brief: as §1
binder,measurement,setting,value
RKRAPTPPAPSRSEK,SPOT peptide array binding signal intensity,[1],639
same,SPOT peptide array binding signal intensity,[2],146
same,SPOT peptide array binding signal intensity,[3],112
same,SPOT peptide array binding signal intensity,[4],128
same,SPOT peptide array binding signal intensity,[5],98
same,SPOT peptide array binding signal intensity,[6],2
same,SPOT peptide array binding signal intensity,[7],≤ 0
same,SPOT peptide array binding signal intensity,[8],25
same,SPOT peptide array binding signal intensity,[9],171
same,SPOT peptide array binding signal intensity,[10],253
same,SPOT peptide array binding signal intensity,[11],35.5
same,SPOT peptide array binding signal intensity,[12],0.5
same,SPOT peptide array binding signal intensity,[13],1300
same,SPOT peptide array binding signal intensity,[14],4.33
same,SPOT peptide array binding signal intensity,[15],5
same,SPOT peptide array binding signal intensity,[16],167
same,SPOT peptide array binding signal intensity,[17],21.8
same,SPOT peptide array binding signal intensity,[18],3830
same,SPOT peptide array binding signal intensity,[19],3240
same,SPOT peptide array binding signal intensity,[20],426
same,SPOT peptide array binding signal intensity,[21],306
same,SPOT peptide array binding signal intensity,[22],2860
same,SPOT peptide array binding signal intensity,[23],3180
same,SPOT peptide array binding signal intensity,[24],12
same,SPOT peptide array binding signal intensity,[25],106
same,SPOT peptide array binding signal intensity,[26],0.25
same,SPOT peptide array binding signal intensity,[27],3.25
same,SPOT peptide array binding signal intensity,[28],5.5
same,SPOT peptide array binding signal intensity,[29],249
same,SPOT peptide array binding signal intensity,[30],3.5
same,SPOT peptide array binding signal intensity,[31],797
same,SPOT peptide array binding signal intensity,[32],27.8
same,SPOT peptide array binding signal intensity,[33],20.2
same,SPOT peptide array binding signal intensity,[34],4
same,SPOT peptide array binding signal intensity,[35],1150
same,SPOT peptide array binding signal intensity,[36],≤ 0
same,SPOT peptide array binding signal intensity,[37],187
same,SPOT peptide array binding signal intensity,[38],114
same,SPOT peptide array binding signal intensity,[39],21.5
same,SPOT peptide array binding signal intensity,[40],128
same,SPOT peptide array binding signal intensity,[41],26
same,SPOT peptide array binding signal intensity,[42],9.5
same,SPOT peptide array binding signal intensity,[43],≤ 0
same,SPOT peptide array binding signal intensity,[44],0.75
same,SPOT peptide array binding signal intensity,[45],762
same,SPOT peptide array binding signal intensity,[46],89.5
same,SPOT peptide array binding signal intensity,[47],6
same,SPOT peptide array binding signal intensity,[48],1010
same,SPOT peptide array binding signal intensity,[49],31.5
same,SPOT peptide array binding signal intensity,[50],5
same,SPOT peptide array binding signal intensity,[51],1.5
same,SPOT peptide array binding signal intensity,[52],2100
same,SPOT peptide array binding signal intensity,[53],30.5
same,SPOT peptide array binding signal intensity,[54],544
same,SPOT peptide array binding signal intensity,[55],172
same,SPOT peptide array binding signal intensity,[56],1970
same,SPOT peptide array binding signal intensity,[57],46.5
same,SPOT peptide array binding signal intensity,[58],1150
same,SPOT peptide array binding signal intensity,[59],≤ 0
same,SPOT peptide array binding signal intensity,[60],428
same,SPOT peptide array binding signal intensity,[61],157
same,SPOT peptide array binding signal intensity,[62],≤ 0
same,SPOT peptide array binding signal intensity,[63],140
same,SPOT peptide array binding signal intensity,[64],5.75
same,SPOT peptide array binding signal intensity,[65],486
same,SPOT peptide array binding signal intensity,[66],123
same,SPOT peptide array binding signal intensity,[67],39.2
same,SPOT peptide array binding signal intensity,[68],1110
same,SPOT peptide array binding signal intensity,[69],4.5
same,SPOT peptide array binding signal intensity,[70],67.5
same,SPOT peptide array binding signal intensity,[71],≤ 0
same,SPOT peptide array binding signal intensity,[72],450
same,SPOT peptide array binding signal intensity,[73],199
same,SPOT peptide array binding signal intensity,[74],≤ 0
PKRRAPPPVPKKPSS,SPOT peptide array binding signal intensity,[61],863
same,SPOT peptide array binding signal intensity,[62],2.5
same,SPOT peptide array binding signal intensity,[63],165
same,SPOT peptide array binding signal intensity,[64],21
same,SPOT peptide array binding signal intensity,[65],290
same,SPOT peptide array binding signal intensity,[66],143
same,SPOT peptide array binding signal intensity,[67],1820
same,SPOT peptide array binding signal intensity,[68],1020
same,SPOT peptide array binding signal intensity,[69],584
same,SPOT peptide array binding signal intensity,[70],38.5
same,SPOT peptide array binding signal intensity,[71],11
same,SPOT peptide array binding signal intensity,[72],803
same,SPOT peptide array binding signal intensity,[73],1990
same,SPOT peptide array binding signal intensity,[74],≤ 0
TSFKGRPKPPKTLKH,SPOT peptide array binding signal intensity,[1],590
same,SPOT peptide array binding signal intensity,[2],17.8
same,SPOT peptide array binding signal intensity,[3],≤ 0
same,SPOT peptide array binding signal intensity,[4],≤ 0
same,SPOT peptide array binding signal intensity,[5],28
same,SPOT peptide array binding signal intensity,[6],≤ 0
same,SPOT peptide array binding signal intensity,[7],3
same,SPOT peptide array binding signal intensity,[8],22.5
same,SPOT peptide array binding signal intensity,[9],65.5
same,SPOT peptide array binding signal intensity,[10],≤ 0
same,SPOT peptide array binding signal intensity,[11],20
same,SPOT peptide array binding signal intensity,[12],1.5
same,SPOT peptide array binding signal intensity,[13],≤ 0
same,SPOT peptide array binding signal intensity,[14],2
same,SPOT peptide array binding signal intensity,[15],≤ 0
same,SPOT peptide array binding signal intensity,[16],71
same,SPOT peptide array binding signal intensity,[17],5.5
same,SPOT peptide array binding signal intensity,[18],1460
same,SPOT peptide array binding signal intensity,[19],1380
same,SPOT peptide array binding signal intensity,[20],43.5
same,SPOT peptide array binding signal intensity,[21],≤ 0
same,SPOT peptide array binding signal intensity,[22],80.5
same,SPOT peptide array binding signal intensity,[23],67.8
same,SPOT peptide array binding signal intensity,[24],3
same,SPOT peptide array binding signal intensity,[25],44.5
same,SPOT peptide array binding signal intensity,[26],2.75
same,SPOT peptide array binding signal intensity,[27],2.75
same,SPOT peptide array binding signal intensity,[28],≤ 0
same,SPOT peptide array binding signal intensity,[29],≤ 0
same,SPOT peptide array binding signal intensity,[30],2.5

# Source: the supplement of paper PMC4466140
